Laboratory results as given in PubChem BioAssay AID1159580 (chemical genetic matrix, 2015).
“And” between values parts separate entries of the source, which are not always exact repeats. Identical values can stand only once. The whole screen tested about 5,500 compounds, of which about 2,000 (36%) were called active. About 18% were inconclusive and are not listed. Cut-off read from the data, not from the text of the source: active = normalized growth mostly below about 0.91 (no sharp cut-off); inconclusive = no clear call, values can overlap the other calls; inactive = mostly above about 0.92. This is one part of the list.

Experiment: chemical genetic growth profiling, strain panel (AID 1159580);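 note: tested at 20 µM; growth read once vehicle control cultures reached saturation at 30 °C; 1 = growth at the plate median or of vehicle wells; lower values mean less growth of the strain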
Settings: S. cerevisiae deletion strains, growth OD

**Q.** What does the source list for `CC/C(=C(\c1ccccc1)c1ccc(OCCN(C)C)cc1)c1ccccc1`?
**A.** normalized growth (locus YAL013W, strain DEP1, stronger effect = lower value): 0.0667 (active); normalized growth (locus YAL021C, strain ccr4, stronger effect = lower value): 0.0669 (active); normalized growth (locus YAL026C, strain drs2, stronger effect = lower value): 0.0635 (active); normalized growth (locus YAL030W, strain snc1, stronger effect = lower value): 0.0686 (active); normalized growth (locus YAL040C, strain CLN3, stronger effect = lower value): 1.04 (inactive); normalized growth (locus YBL061C, strain skt5, stronger effect = lower value): 0.072 (active); normalized growth (locus YBR009C, strain hhf1, stronger effect = lower value): 0.0625 (active); normalized growth (locus YBR021W, strain FUR4, stronger effect = lower value): 0.0845 (active); normalized growth (locus YBR023C, strain chs3, stronger effect = lower value): 0.0749 (active); normalized growth (locus YBR171W, strain sec66, stronger effect = lower value): 0.383 (active); normalized growth (locus YBR229C, strain ROT2, stronger effect = lower value): 0.0463 (active); normalized growth (locus YBR231C, strain swc5, stronger effect = lower value): 0.0729 (active); normalized growth (locus YBR279W, strain paf1, stronger effect = lower value): 0.122 (active); normalized growth (locus YCL011C, strain gbp2, stronger effect = lower value): 0.0716 (active); normalized growth (locus YCL016C, strain dcc1, stronger effect = lower value): 0.122 (active); normalized growth (locus YCL029C, strain bik1, stronger effect = lower value): 0.0615 (active); normalized growth (locus YCL061C, strain MRC1 (second series), stronger effect = lower value): 0.311 (active); normalized growth (locus YCL069W, strain vba3, stronger effect = lower value): 0.0995 (active); normalized growth (locus YCR088W, strain abp1, stronger effect = lower value): 0.0758 (active); normalized growth (locus YDL005C, strain med2, stronger effect = lower value): 0.382 (active); normalized growth (locus YDL035C, strain GPR1, stronger effect = lower value): 0.0496 (active); normalized growth (locus YDL040C, strain nat1, stronger effect = lower value): 0.312 (active); normalized growth (locus YDL074C, strain BRE1, stronger effect = lower value): 0.0746 (active); normalized growth (locus YDL101C, strain DUN1, stronger effect = lower value): 0.0532 (active); normalized growth (locus YDL134C, strain PPH21, stronger effect = lower value): 0.0467 (active); normalized growth (locus YDL185W, strain tfp1, stronger effect = lower value): 0.606 (active); normalized growth (locus YDL192W, strain arf1, stronger effect = lower value): 0.062 (active); normalized growth (locus YDR001C, strain nth1, stronger effect = lower value): 0.0956 (active); normalized growth (locus YDR069C, strain doa4, stronger effect = lower value): 0.068 (active); normalized growth (locus YDR101C, strain arx1, stronger effect = lower value): 0.0613 (active); normalized growth (locus YDR137W, strain rgp1, stronger effect = lower value): 0.461 (active); normalized growth (locus YDR150W, strain NUM1, stronger effect = lower value): 0.0558 (active) and 0.416 (active); normalized growth (locus YDR159W, strain sac3, stronger effect = lower value): 0.0992 (active); normalized growth (locus YDR162C, strain NBP2, stronger effect = lower value): 0.046 (active); normalized growth (locus YDR195W, strain ref2): 0.166 (active); normalized growth (locus YDR297W, strain sur2, stronger effect = lower value): 0.0894 (active); normalized growth (locus YDR318W, strain mcm21, stronger effect = lower value): 0.0655 (active); normalized growth (locus YDR334W, strain swr1, stronger effect = lower value): 0.0759 (active); normalized growth (locus YDR335W, strain msn5, stronger effect = lower value): 0.103 (active); normalized growth (locus YDR363W, strain ESC2, stronger effect = lower value): 0.174 (active); normalized growth (locus YDR388W, stronger effect = lower value): 0.0557 (active); normalized growth (locus YDR392W, strain spt3, stronger effect = lower value): 0.0847 (active); normalized growth (locus YDR502C, strain sam2, stronger effect = lower value): 0.0692 (active); normalized growth (locus YEL003W, strain gim4, stronger effect = lower value): 0.127 (active); normalized growth (locus YEL037C, strain rad23, stronger effect = lower value): 0.093 (active); normalized growth (locus YEL061C, strain CIN8 (second series), stronger effect = lower value): 0.243 (active); normalized growth (locus YEL061C, strain CIN8, stronger effect = lower value): 0.0479 (active); normalized growth (locus YER002W, strain NOP16, stronger effect = lower value): 1.02 (inactive); normalized growth (locus YER015W, strain faa2, stronger effect = lower value): 0.117 (active); normalized growth (locus YER016W, strain bim1, stronger effect = lower value): 0.164 (active); normalized growth (locus YER110C, stronger effect = lower value): 0.072 (active); normalized growth (locus YER111C, strain swi4, stronger effect = lower value): 0.372 (active); normalized growth (locus YER155C, strain BEM2 (second series), stronger effect = lower value): 0.668 (active); normalized growth (locus YER155C, strain BEM2, stronger effect = lower value): 0.0653 (active); normalized growth (locus YER167W, strain BCK2, stronger effect = lower value): 0.05 (active); normalized growth (locus YFR010W, strain ubp6, stronger effect = lower value): 0.0799 (active); normalized growth (locus YGL078C, strain dbp3, stronger effect = lower value): 0.901 (active); normalized growth (locus YGL086W, strain mad1, stronger effect = lower value): 0.0577 (active); normalized growth (locus YGL167C, strain pmr1, stronger effect = lower value): 0.196 (active); normalized growth (locus YGL173C, strain kem1, stronger effect = lower value): 0.168 (active); normalized growth (locus YGL227W, strain vid30, stronger effect = lower value): 0.143 (active); normalized growth (locus YGL240W, strain doc1, stronger effect = lower value): 0.436 (active); normalized growth (locus YGL248W, strain PDE1, stronger effect = lower value): 0.0453 (active); normalized growth (locus YGL253W, strain hxk2, stronger effect = lower value): 0.0687 (active); normalized growth (locus YGR078C, strain PAC10, stronger effect = lower value): 0.0556 (active) and 0.48 (active); normalized growth (locus YGR135W, strain pre9, stronger effect = lower value): 0.0678 (active); normalized growth (locus YGR229C, strain SMI1, stronger effect = lower value): 0.061 (active) and 0.0615 (active); normalized growth (locus YGR252W, strain gcn5, stronger effect = lower value): 0.155 (active); normalized growth (locus YHR013C, strain ard1, stronger effect = lower value): 0.174 (active); normalized growth (locus YHR027C, strain rpn1, stronger effect = lower value): 0.102 (active); normalized growth (locus YHR030C, strain SLT2, stronger effect = lower value): 0.0499 (active) and 0.883 (inactive); normalized growth (locus YHR079C, strain IRE1 (second series), stronger effect = lower value): 0.0574 (active); normalized growth (locus YHR079C, strain IRE1, stronger effect = lower value): 0.883 (inactive); normalized growth (locus YHR094C, strain hxt1, stronger effect = lower value): 0.059 (active); normalized growth (locus YHR129C, strain ARP1, stronger effect = lower value): 0.0531 (active); normalized growth (locus YHR142W, strain chs7, stronger effect = lower value): 0.0883 (active); normalized growth (locus YHR200W, strain rpn10, stronger effect = lower value): 0.0609 (active); normalized growth (locus YIL066C, strain RNR3, stronger effect = lower value): 0.0471 (active); normalized growth (locus YIL073C, strain SPO22, stronger effect = lower value): 0.158 (active); normalized growth (locus YIL125W, strain kgd1, stronger effect = lower value): 0.91 (active); normalized growth (locus YIR030C, strain dcg1, stronger effect = lower value): 0.0575 (active); normalized growth (locus YJL092W, strain hpr5, stronger effect = lower value): 0.0913 (active); normalized growth (locus YJL095W, strain BCK1 (second series), stronger effect = lower value): 0.0594 (active); normalized growth (locus YJL095W, strain BCK1, stronger effect = lower value): 0.0507 (active) and 0.883 (inactive); normalized growth (locus YJL115W, strain asf1, stronger effect = lower value): 0.155 (active); normalized growth (locus YJL129C, strain trk1, stronger effect = lower value): 0.159 (active); normalized growth (locus YJL134W, strain LCB3, stronger effect = lower value): 0.0479 (active); normalized growth (locus YJL154C, strain vps35, stronger effect = lower value): 0.078 (active); normalized growth (locus YJL164C, strain tpk1, stronger effect = lower value): 0.0754 (active); normalized growth (locus YJL166W, strain qcr8, stronger effect = lower value): 0.0964 (active); normalized growth (locus YJL168C, strain set2, stronger effect = lower value): 0.057 (active); normalized growth (locus YJL187C, strain SWE1 (second series), stronger effect = lower value): 0.046 (active); normalized growth (locus YJR043C, strain POL32, stronger effect = lower value): 0.0587 (active); normalized growth (locus YJR066W, strain TOR1, stronger effect = lower value): 0.888 (inactive); normalized growth (locus YJR075W, strain HOC1, stronger effect = lower value): 0.0611 (active) and 0.54 (active)
